Assay outcomes as filed in PubChem BioAssay.
ERa SRC1 inh – blocks coactivator binding to human estrogen receptor alpha. AID 629. TR-FRET ER-alpha LBD / SRC-1 peptide, estradiol-bound. P03372. inhibition, % at 25.6 µM. 86,000 tested, 1.7% active; in the data active = inhibition above about 50%
Target sequence (P03372 whole entry, looked up, the tested form may be a part): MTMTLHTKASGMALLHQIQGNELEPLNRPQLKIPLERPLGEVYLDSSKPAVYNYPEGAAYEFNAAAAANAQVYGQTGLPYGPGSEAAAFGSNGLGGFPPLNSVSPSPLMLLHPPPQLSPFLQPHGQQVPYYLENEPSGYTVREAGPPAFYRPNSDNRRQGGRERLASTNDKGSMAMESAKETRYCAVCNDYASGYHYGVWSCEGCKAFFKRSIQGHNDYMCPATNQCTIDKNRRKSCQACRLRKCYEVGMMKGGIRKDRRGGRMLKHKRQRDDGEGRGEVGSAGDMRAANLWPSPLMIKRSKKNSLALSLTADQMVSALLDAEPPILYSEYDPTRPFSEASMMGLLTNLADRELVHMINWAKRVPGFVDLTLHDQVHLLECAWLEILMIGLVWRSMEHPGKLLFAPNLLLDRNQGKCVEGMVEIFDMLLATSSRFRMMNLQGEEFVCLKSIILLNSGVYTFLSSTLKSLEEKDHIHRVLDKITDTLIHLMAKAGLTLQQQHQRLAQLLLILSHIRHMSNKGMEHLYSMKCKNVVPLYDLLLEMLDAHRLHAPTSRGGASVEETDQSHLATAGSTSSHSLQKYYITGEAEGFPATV
ERa coact pot – enhances coactivator binding to human estrogen receptor alpha; 86,000 tested, 1.3% active; coactivator binding (% of control), % at 25.6 µM; P03372; TR-FRET ERalpha-LBD/SRC-Cy5 coactivator binding, 2 h; 100 = basal binding, no effect; in the data active = activity above about 200%;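 note: binding measured in presence of low estradiol as agonist stimulus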
Smad3 inh – blocks human Smad3 binding to FoxH1 peptide; P84022; 88,000 tested, 0.29% active; TR-FRET Smad3/Dy647-FoxH1 peptide binding, europium anti-His; AID 630; inhibition, % at 25 µM;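 active = compounds that reduce the energy-transfer binding signal between the protein and its labelled peptide by more than half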
FAK blocker – blocks human focal adhesion kinase activity. Q05397. biochemical FAK kinase activity assay. inhibition, %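 (tested at 7 µM)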. 97,000 tested, 0.84% active; in the data active = inhibition above about 19%
ERb SRC1 inh – blocks coactivator binding to human estrogen receptor beta; AID 633; inhibition, % at 25.6 µM; TR-FRET ER-beta LBD / SRC1-Cy5 peptide binding; receptor agonist-loaded with 1 µM estradiol; Q92731; 86,000 tested, 1.3% active;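 active = compounds whose percent inhibition of the receptor-coactivator binding signal exceeds about 50% in the single-dose screen, limit read from the data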
Each line names hits and unclear results; the compound was inactive in the other large screens; [ ] = remark or other dose. This is a sample that favours compounds with a hit; in the whole collection about 3.3% have one here.

O=S(=O)(N/N=C\c1c(F)cccc1Cl)c1ccc(Cl)cc1	none (no result: ERa SRC1 inh, ERa coact pot, Smad3 inh, ERb SRC1 inh)
O=c1oc2c(O)c(O)cc3c(=O)oc4c(O)c(O)cc1c4c23	ERa SRC1 inh 94[fluorescence artefact?], Smad3 inh 98, ERb SRC1 inh 98[fluorescence artefact?] (no result: FAK blocker)
Nc1ccccc1CCCC(=O)O	none (no result: ERa SRC1 inh, ERa coact pot, FAK blocker, ERb SRC1 inh)
CS(=O)(=O)N(CC(=O)Nc1ccc2c(c1)OCO2)Cc1ccccc1	none
CCOC(=O)c1cc2c(c(CSc3nc4ccccc4c(=O)n3Cc3ccco3)c1)OCOC2	ERa coact pot 336.8
CS(=O)(=O)N(CCc1ccccc1)CC(=O)Nc1ccc2c(c1)OCO2	ERa SRC1 inh 61.9[fluorescence artefact?]
COc1cc(C(=O)Nc2cnc(NC(=O)C(C)C)cc2C)cc(OC)c1OC	ERb SRC1 inh 52
CC(C)CSC[C@@H]1O[C@H](n2cnc3c(N)nccc32)[C@H](O)[C@H]1O	none (no result: ERa SRC1 inh, ERa coact pot, FAK blocker, ERb SRC1 inh)
COc1ccc(-c2nc(C3CCCCC3)no2)cc1OC	none (no result: ERa SRC1 inh, ERa coact pot, Smad3 inh, ERb SRC1 inh)
O=C1CNCCCN2CCN(CCCNCC(=O)Nc3ccc(cc3)S(=O)(=O)c3ccc(cc3)NC(=O)CNCCCN3CCN(CCCNCC(=O)Nc4ccc(cc4)S(=O)(=O)c4ccc(cc4)N1)CC3)CC2	none (no result: ERa SRC1 inh, ERa coact pot, FAK blocker, ERb SRC1 inh)
CCCn1c(=O)c2ccccc2n2c(SCN3C(=O)c4ccccc4C3=O)nnc12	ERb SRC1 inh 96[fluorescence artefact?] (no result: FAK blocker)
Cn1cnnc1SCc1cccc(Br)c1	ERb SRC1 inh 52[fluorescence artefact?]
O[C@@H]1[C@@H](OCc2ccccc2)OC[C@H](O)[C@H]1O	none (no result: ERa SRC1 inh, ERa coact pot, FAK blocker, ERb SRC1 inh)
O=c1c2ccccc2nc(SCc2cc(F)cc3c2OCOC3)n1Cc1ccco1	ERa coact pot 227.4[fluorescence artefact?]
O=C(O)c1ccc(OCc2ccccc2)c(Cl)c1	none (no result: ERa SRC1 inh, ERa coact pot, FAK blocker, ERb SRC1 inh)
COCN(C#N)c1nc(OC)nc(OC)n1	ERb SRC1 inh 55.1[fluorescence artefact?] (no result: FAK blocker)
O=C(NCCN1CCCCCC1)C1CCC(CNS(=O)(=O)c2cccc3cccnc23)CC1 (stereo not given)	ERa SRC1 inh 60.4[fluorescence artefact?]
COCCN=C1Sc2nc3ccc(C)cc3cc2CN1Cc1ccco1	none (no result: ERa SRC1 inh, ERa coact pot, Smad3 inh, ERb SRC1 inh)
Cc1ccc(-c2nnc(SCC(=O)Nc3ccccc3N3CCOCC3)o2)cc1	none
COc1ccc(CN2CCn3ncc(C(=O)Nc4cc(C)cc(C)c4)c3C2=O)cc1	ERa coact pot 252[fluorescence artefact?]
c1ccc([C@H](c2cccc3c2ccc2ccccc23)[C@H](c2ccccc2)c2cccc3c2ccc2ccccc23)cc1	none (no result: ERa SRC1 inh, ERa coact pot, FAK blocker, ERb SRC1 inh)
CC(C)CC(=O)Nc1ccc(OCC(=O)O)cc1	none
CC(C)CN(CC#N)CC(C)C	none (no result: ERa SRC1 inh, ERa coact pot, FAK blocker, ERb SRC1 inh)
CC(C)CC(c1nnnn1Cc1ccccc1)N1CCC(C(N)=O)CC1 (stereo not given)	ERa coact pot 210[fluorescence artefact?]
COc1ccccc1OC1=NS(=O)(=O)c2ccccc21	ERa SRC1 inh 78[fluorescence artefact?]
COc1cc2[nH]c3c(N4CCN(c5ccccn5)CC4)ncnc3c2cc1OC	ERa coact pot 676[fluorescence artefact?]
COc1cc(OC)cc(-n2c3nc4ccccc4nc3c3c(=O)n(CC4CCCO4)cnc32)c1 (stereo not given)	ERa SRC1 inh 57[fluorescence artefact?] (no result: FAK blocker)
COc1ccc(-c2nnc(SCC(=O)/C(C#N)=C(\C)N)o2)cc1	ERa SRC1 inh 56, ERb SRC1 inh 75
Cc1cc2nc([C@H](C)C(=O)c3ccc(Cl)cc3)c(=O)[nH]c2cc1C	none (no result: ERa SRC1 inh, ERa coact pot, FAK blocker, ERb SRC1 inh)
Cc1cccn2c(=O)c3cc(C(=O)NCc4ccco4)c(=N)n(CCc4ccccc4)c3nc12	ERa SRC1 inh 93[fluorescence artefact?], ERb SRC1 inh 59 (no result: FAK blocker)
COc1ccc(C(=O)Nc2ccccc2C(=O)NC(C(=O)NCc2ccco2)C(C)C)cc1 (stereo not given)	ERa coact pot 242[fluorescence artefact?]
CC12CC(c3ccccc3O1)N(C(=O)c1ccco1)C(=S)N2c1ccc(F)cc1 (stereo not given)	none
Fc1cccc(Cl)c1/C=N/N=C1c2ccccc2-c2ccccc21	Smad3 inh 59.0 (no result: ERa SRC1 inh, ERa coact pot, FAK blocker, ERb SRC1 inh)
COc1ccc(-n2nc(C(=O)NCC(=O)NCC3CCCO3)c3ccccc3c2=O)cc1Cl (stereo not given)	none (no result: ERa SRC1 inh, ERa coact pot, Smad3 inh, ERb SRC1 inh)
NC(=O)SCC(=O)Nc1ccc2ncccc2c1	none (no result: ERa SRC1 inh, ERa coact pot, FAK blocker, ERb SRC1 inh)
O=C(O)[C@@H]1[C@H]2C[C@@H]3[C@@H](OC(=O)[C@@H]31)[C@H]2Br	none (no result: ERa SRC1 inh, ERa coact pot, FAK blocker, ERb SRC1 inh)
N#Cc1c(NC(=O)c2ccc(Cn3cc(Br)cn3)o2)sc2c1CCCCC2	none
Cn1c([N+](=O)[O-])cnc1CN1CCN(CCO)CC1	none (no result: ERa SRC1 inh, ERa coact pot, FAK blocker, ERb SRC1 inh)
CCC1=NN=C(c2ccc(F)cc2)C(c2c[nH]c3ccccc23)N1O (stereo not given)	ERa coact pot 685.7[fluorescence artefact?]
Cc1nc2ccc(-c3nc4cc(N)ccc4o3)cc2[nH]1	none
CCOC(=O)c1ccc(NC(=O)CCOc2ccccc2)cc1	ERa coact pot 659.2[fluorescence artefact?]
CCCCNc1nc(SC)nc2nc[nH]c12	none (no result: ERa SRC1 inh, ERa coact pot, FAK blocker, ERb SRC1 inh)
COc1ccc(-c2ccc(-c3noc(-c4ccccc4F)n3)c(OC)n2)cc1	ERa coact pot 241[fluorescence artefact?]
